{"source": "the supplement of paper PMC8728848", "binders": {"B1": {"name": "PX15642A-pgi-501-20-501 (Parabacteroides gingivalis) (protein)", "chain": "CELDRDPEGKDFQQPYTSFVQTKQNRDGLYALLRNTENPRMHFYQELQSDMYCTTITDGNSLAPFVNWDLGILNDHGRADEDEVSGIAGYYFVYNRLNQQANAFVNNTEAALQNQVYKNSTEIANAKSFLAEGKVLQALAIWRLMDRFSFHESVTEVNSGAKDLGVILLKEYNPGYIGPRATKAQCYDYILSRLSEAIEVLPENRESVLYVSRDYAYALRARIYLALGEYGKAAADAKMVVDKYPLIGAADASEFENIYRSDANNPEIIFRGFASATLGSFTATTLNGAAPAGKDIKYNPSAVPFQWVVDLYENEDFRKSVYIAKVVKKDKGYLVNKFLEDKAYRDVQDKPNLKVGARYFSVAEVYLILVESALQTGDTPTAEKYLKALSKARGAEVSVVNMEALQAERTRELIGEGSRLRDMVRWSIPNNHDAFETQPGLEGFANTTPLKAQAPVGFYAYTWEFPQRDRQTNPQLIKNWPI"}}, "test_in_all_cases": "glycan array binding signal (z-score within array); higher = stronger binding", "conditions_in_all_cases": "glycan notation: IUPAC condensed, linker removed", "key": {"Fuc(a1-2)Gal(b1-3)GlcNAc": {"target": "Fuc(a1-2)Gal(b1-3)GlcNAc", "procedure,_shortened": "(§1)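 Glycan array binding is given as a within-array Z-score, which can be read as non-binding when negative. The arrays, 3228 of them, came from the Consortium for Functional Glycomics database and were retained only where the protein sequence was available. Z-scores were averaged across arrays of the same protein sequence at different concentrations or buffers and across linkers.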"}, "[1]": {"target": "Fuc(a1-2)Gal(b1-3)GlcNAc(b1-2)Man(a1-3)[Fuc(a1-2)Gal(b1-3)GlcNAc(b1-2)Man(a1-6)]Man(b1-4)GlcNAc(b1-4)[Fuc(a1-6)]GlcNAc", "procedure,_shortened": "as §1"}, "[2]": {"target": "Fuc(a1-2)Gal(b1-3)GlcNAc(b1-3)GalNAc", "procedure,_shortened": "as §1"}, "[3]": {"target": "Fuc(a1-2)Gal(b1-3)GlcNAc(b1-3)[Neu5Ac(a2-6)Gal(b1-4)GlcNAc(b1-6)]Gal(b1-4)Glc", "procedure,_shortened": "as §1"}, "[4]": {"target": "Fuc(a1-2)Gal(b1-4)GlcNAc(b1-6)GalNAc", "procedure,_shortened": "as §1"}, "[5]": {"target": "Fuc(a1-2)[Gal(a1-3)]Gal(b1-4)GlcNAc(b1-2)Man", "procedure,_shortened": "as §1"}, "[6]": {"target": "Fuc(a1-2)[Gal(a1-3)]Gal(b1-4)GlcNAc(b1-2)Man(a1-3)[Fuc(a1-2)[Gal(a1-3)]Gal(b1-4)GlcNAc(b1-2)Man(a1-6)]Man(b1-4)GlcNAc(b1-4)GlcNAc", "procedure,_shortened": "as §1"}, "[7]": {"target": "Fuc(a1-2)[Gal(a1-3)]Gal(b1-4)GlcNAc(b1-3)GalNAc", "procedure,_shortened": "as §1"}, "[8]": {"target": "Fuc(a1-2)[Gal(a1-3)]Gal(b1-4)GlcNAc(b1-3)[Fuc(a1-2)[Gal(a1-3)]Gal(b1-4)GlcNAc(b1-6)]GalNAc", "procedure,_shortened": "as §1"}, "[9]": {"target": "Fuc(a1-2)[GalNAc(a1-3)]Gal(b1-4)GlcNAc(b1-2)Man", "procedure,_shortened": "as §1"}, "[10]": {"target": "Fuc(a1-3)[Gal(b1-4)]GlcNAc(b1-3)GalNAc", "procedure,_shortened": "as §1"}, "Fuc(a1-4)GlcNAc": {"target": "Fuc(a1-4)GlcNAc", "procedure,_shortened": "as §1"}, "[11]": {"target": "Gal(a1-3)Gal(b1-4)GlcNAc(b1-2)Man(a1-3)[Gal(a1-3)Gal(b1-4)GlcNAc(b1-2)Man(a1-6)]Man(b1-4)GlcNAc(b1-4)GlcNAc", "procedure,_shortened": "as §1"}, "[12]": {"target": "Gal(a1-3)[Gal(a1-4)]Gal(b1-4)GlcNAc", "procedure,_shortened": "as §1"}, "[13]": {"target": "Gal(a1-4)Gal(b1-4)GlcNAc(b1-2)Man(a1-3)[Gal(a1-4)Gal(b1-4)GlcNAc(b1-2)Man(a1-6)]Man(b1-4)GlcNAc(b1-4)GlcNAc", "procedure,_shortened": "as §1"}, "Gal(b1-3)Gal": {"target": "Gal(b1-3)Gal", "procedure,_shortened": "as §1"}, "[14]": {"target": "Gal(b1-3)GalNAc(a1-3)[Fuc(a1-2)]Gal(b1-4)Glc", "procedure,_shortened": "as §1"}, "[15]": {"target": "Gal(b1-3)GlcNAc(b1-6)GalNAc", "procedure,_shortened": "as §1"}, "Gal(b1-3)GlcNAc6S": {"target": "Gal(b1-3)GlcNAc6S", "procedure,_shortened": "as §1"}, "[16]": {"target": "Gal(b1-3)[Fuc(a1-4)]GlcNAc", "procedure,_shortened": "as §1"}, "Gal(b1-4)Gal": {"target": "Gal(b1-4)Gal", "procedure,_shortened": "as §1"}, "[17]": {"target": "Gal(b1-4)GlcNAc(b1-2)Man(a1-3)[GlcNAc(b1-2)Man(a1-6)]Man(b1-4)GlcNAc(b1-4)GlcNAc", "procedure,_shortened": "as §1"}, "[18]": {"target": "Gal(b1-4)GlcNAc(b1-2)Man(a1-6)[Man(a1-3)]Man(b1-4)GlcNAc(b1-4)GlcNAc", "procedure,_shortened": "as §1"}, "[19]": {"target": "Gal(b1-4)GlcNAc(b1-2)[Gal(b1-4)GlcNAc(b1-4)]Man(a1-3)[Gal(b1-4)GlcNAc(b1-2)[Gal(b1-4)GlcNAc(b1-6)]Man(a1-6)]Man(b1-4)GlcNAc(b1-4)GlcNAc", "procedure,_shortened": "as §1"}, "[20]": {"target": "Gal(b1-4)GlcNAc(b1-2)[Gal(b1-4)GlcNAc(b1-6)]Man(a1-6)[Gal(b1-4)GlcNAc(b1-2)Man(a1-3)]Man(b1-4)GlcNAc(b1-4)[Fuc(a1-6)]GlcNAc", "procedure,_shortened": "as §1"}, "[21]": {"target": "Gal(b1-4)GlcNAc(b1-3)Gal(b1-4)GlcNAc(b1-2)Man(a1-3)[Gal(b1-4)GlcNAc(b1-3)Gal(b1-4)GlcNAc(b1-2)Man(a1-6)]Man(b1-4)GlcNAc(b1-4)GlcNAc", "procedure,_shortened": "as §1"}, "[22]": {"target": "Gal(b1-4)GlcNAc(b1-3)Gal(b1-4)GlcNAc(b1-2)[Gal(b1-4)GlcNAc(b1-3)Gal(b1-4)GlcNAc(b1-6)]Man(a1-6)[Gal(b1-4)GlcNAc(b1-3)Gal(b1-4)GlcNAc(b1-2)Man(a1-3)]Man(b1-4)GlcNAc(b1-4)GlcNAc", "procedure,_shortened": "as §1"}, "[23]": {"target": "Gal(b1-4)GlcNAc(b1-3)Gal(b1-4)GlcNAc(b1-6)[Gal(b1-3)]GalNAc", "procedure,_shortened": "as §1"}, "Gal(b1-4)GlcNAc6P": {"target": "Gal(b1-4)GlcNAc6P", "procedure,_shortened": "as §1"}, "[24]": {"target": "GalNAc(b1-4)GlcNAc(b1-2)Man(a1-3)[GalNAc(b1-4)GlcNAc(b1-2)Man(a1-6)]Man(b1-4)GlcNAc(b1-4)GlcNAc", "procedure,_shortened": "as §1"}}, "note": "The entries come from a sample that favours the strongest signals as a whole.", "data": [{"binder": "B1", "values": [{"measurement": "glycan array binding signal (z-score)", "setting": "Fuc(a1-2)Gal(b1-3)GlcNAc", "result": -0.306}, {"measurement": "glycan array binding signal (z-score)", "setting": "[1]", "result": 0.224}, {"measurement": "glycan array binding signal (z-score)", "setting": "[2]", "result": -0.094}, {"measurement": "glycan array binding signal (z-score)", "setting": "[3]", "result": -0.121}, {"measurement": "glycan array binding signal (z-score)", "setting": "[4]", "result": 2.85}, {"measurement": "glycan array binding signal (z-score)", "setting": "[5]", "result": -0.144}, {"measurement": "glycan array binding signal (z-score)", "setting": "[6]", "result": 0.849}, {"measurement": "glycan array binding signal (z-score)", "setting": "[7]", "result": 1.21}, {"measurement": "glycan array binding signal (z-score)", "setting": "[8]", "result": 0.225}, {"measurement": "glycan array binding signal (z-score)", "setting": "[9]", "result": -0.848}, {"measurement": "glycan array binding signal (z-score)", "setting": "[10]", "result": -0.744}, {"measurement": "glycan array binding signal (z-score)", "setting": "Fuc(a1-4)GlcNAc", "result": 2.72}, {"measurement": "glycan array binding signal (z-score)", "setting": "[11]", "result": -0.319}, {"measurement": "glycan array binding signal (z-score)", "setting": "[12]", "result": 6.32}, {"measurement": "glycan array binding signal (z-score)", "setting": "[13]", "result": 0.38}, {"measurement": "glycan array binding signal (z-score)", "setting": "Gal(b1-3)Gal", "result": 0.322}, {"measurement": "glycan array binding signal (z-score)", "setting": "[14]", "result": 1.53}, {"measurement": "glycan array binding signal (z-score)", "setting": "[15]", "result": -0.003}, {"measurement": "glycan array binding signal (z-score)", "setting": "Gal(b1-3)GlcNAc6S", "result": 0.706}, {"measurement": "glycan array binding signal (z-score)", "setting": "[16]", "result": -0.298}, {"measurement": "glycan array binding signal (z-score)", "setting": "Gal(b1-4)Gal", "result": 0.332}, {"measurement": "glycan array binding signal (z-score)", "setting": "[17]", "result": 0.359}, {"measurement": "glycan array binding signal (z-score)", "setting": "[18]", "result": -0.027}, {"measurement": "glycan array binding signal (z-score)", "setting": "[19]", "result": 0.733}, {"measurement": "glycan array binding signal (z-score)", "setting": "[20]", "result": 0.317}, {"measurement": "glycan array binding signal (z-score)", "setting": "[21]", "result": 2.09}, {"measurement": "glycan array binding signal (z-score)", "setting": "[22]", "result": 2.23}, {"measurement": "glycan array binding signal (z-score)", "setting": "[23]", "result": 2.71}, {"measurement": "glycan array binding signal (z-score)", "setting": "Gal(b1-4)GlcNAc6P", "result": -0.285}, {"measurement": "glycan array binding signal (z-score)", "setting": "[24]", "result": 1.15}]}]}
